# Measurements from PubChem BioAssay (EPA / NIEHS).
# “And” between values parts separate entries of the source, which are not always exact repeats. Equal entries are not always repeated. A structure can be active in one record and inactive in another. The source made the active and inactive calls. Rule for the calls: active = hit-call score of the fitted dose curve at least 0.9, where 1 is the maximum; inactive = score below 0.9.
# Assay: ATG_Oct_MLP_CIS: Attagene CIS-FACTORIAL HepG2 Assay for human Octamer-Binding Transcription Factor (Oct) (AID 2282993)
# Settings: HepG2 Attagene cis-factorial Oct reporter, mRNA; actives raise or lower the signal
# Description: ATG_CIS is a cell-based, multiplexed-readout assay that uses HepG2, a human liver cell line, with measurements taken at 24 hours after chemical dosing in a 24-well plate.ATG_Oct_MLP_CIS is one of 52 assay component(s) measured or calculated from the ATG_CIS assay. It is designed to make measurements of mRNA induction, a form of inducible reporter, as detected with fluorescence intensity signals by Reverse transcription polymerase chain reaction (RT-PCR) and Capillary electrophoresis technology.Data from the assay component ATG_Oct_MLP_CIS was analyzed into 1 assay endpoint. This assay endpoint, ATG_Oct_MLP_CIS, was analyzed with bidirectional fitting relative to DMSO as the negative control and baseline of activity. Using a type of inducible reporter, measures of mRNA for gain or loss-of-signal activity can be used to understand the reporter gene at the transcription factor-level as they relate to the gene POU2F1. Furthermore, this assay endpoint can be referred to as a primary readout, because this assay has produced multiple assay endpoints where this one serves a reporter gene function. To generalize the intended target to other relatable targets, this assay endpoint is annotated to the dna binding intended target family, where the subfamily is POU domain protein.
# Human liver HepG2 cells are transiently transfected with multiple reporter transcription units (MRTUs) in 6-well plates using FuGene 6 reagent (Roche; 3 ml FuGene/1 mg DNA). The MRTU constructs are regulated by a cis-regulating element (promoter). […] A major difference between the CIS and TRANS system is that in CIS activities of endogenous TFs are measured, whereas the TRANS assay evaluates changes in activities of exogenous, chimeric NR-Gal4 proteins. […] At the end of 24 hour incubation, total RNA was isolated using TriZol reagent (Invitrogen). The isolated RNA is then reverse-transcribed using oligo(dT) primer and Mo-MLV reverse transcriptase (Invitrogen) with DNAse I (Ambion) treatment for 30 min. The one-tenth of the produced cDNA was amplified by PCR using Taq DNA polymerase (Invitrogen) and two reporter sequence-specific primers. The PCR products were fluorescently labeled by primer extension with 6-arboxyfluorescein (6-FAM) 5'-labeled reporter sequence-specific primer (2 min at 95 C, 20 s at 68 C and 10 min at 72 C) and these products were digested with 5U of HpaI (New England Biolabs) for 2h at 37 C. The fragments were purified using Qiaquick PCR columns (Qiagen), analyzed on an ABI 3130xL genetic analyzer (Applied Biosystems) with peak positions identified by using a set of X-rhodamine (ROX)-labeled MapMarker1000 molecular weight standards (BioVentures). The raw capillary electrophoresis data was processed using Attagraph software (Attagene).
Compound,outcome,AC50
Cc1cc(F)ccc1-c1cc(N2CC[C@@H](O)[C@H]2CO)ncc1N(C)C(=O)C(C)(C)c1cc(C(F)(F)F)cc(C(F)(F)F)c1,inactive,
CCCCCCCCCCCCO,inactive,
CN1C(=O)N(c2ccccc2Br)Cc2cnc(Nc3ccc4c(c3)OCC(CO)O4)nc21 (stereo not given),,9.54 µM (active)
c1ccc2ccccc2c1,inactive,
CC(C)(C)c1cc(/C=C2\SC(N)=NC2=O)cc(C(C)(C)C)c1O,,16.2 µM (active)
OCCO,inactive,
Cc1ncc(CO)c(CO)c1O,inactive,
O=C=NCCCCCCN=C=O,inactive,
COc1cccc([C@H](O)C2CCN(CCc3ccc(F)cc3)CC2)c1OC,,157 µM (active)
NC(=O)c1nc(-c2cccc(-c3cc(F)ccc3OCC(F)(F)C(F)(F)F)c2)n[nH]1,,27.4 µM (active)
Cc1occc1C(=O)Nc1ccc(C(=O)N2CCC(F)(F)/C(=C\C(=O)N3CCC(N4CCCCC4)CC3)c3ccccc32)cc1,,49.6 µM (active)
CCOC(=O)O[C@H](C)OC(=O)c1ccc2c(c1)cc(C(=O)NC1CCN(C(C)C)CC1)n2Cc1cc(-c2ccc(Cl)s2)on1,inactive,
C[C@]12CC[C@@H]3c4ccc(O)cc4CC[C@H]3[C@@H]1CC[C@H]2O,inactive,27.2 µM (active)
COCC(C)OCC(C)OCC(C)O (stereo not given),inactive,
CCCCCCCCOc1ccc(C(=O)c2ccccc2)c(O)c1,inactive,
CC/C(=C(/CC)c1ccc(O)cc1)c1ccc(O)cc1,inactive,16.7 µM (active) and 11.1 µM (active) and 16.6 µM (active)
CCCCCCCCCCCC[N+](C)(C)C,inactive,20 µM (active)
Oc1ccc2ccccc2c1,inactive,

Compound,outcome,AC50
CCCOC(=O)c1cc(O)c(O)c(O)c1,inactive,
O=C(OCCCCCCOC(=O)c1ccccc1)c1ccccc1,inactive,
CCCCCCCCCCCO,inactive,
C[C@]12CC[C@@H]3c4ccc(O)cc4CC[C@H]3[C@@H]1CCC2=O,inactive,
CCO[Si](CCCNC(N)=O)(OCC)OCC,inactive,
Cc1oc2c(NC(=O)c3c(Cl)cccc3Cl)cccc2c1C(C)(C)O,inactive,
Cc1c2ccccc2c(C)c2c1ccc1ccccc12,inactive,
Oc1ccccc1,inactive,
Clc1ccccc1C(c1ccccc1)(c1ccccc1)n1ccnc1,,11.1 µM (active)
CCCCCCCCOC(=O)c1cc(O)c(O)c(O)c1,inactive,
O=C(O)Cc1cc(I)c(Oc2ccc(O)c(I)c2)c(I)c1,inactive,35.7 µM (active) and 100 µM (active)
Cc1cc2c(cc1C(F)(F)F)N(C(=O)Nc1ccc(Oc3cccnc3C)nc1)CC2,inactive,
CCN(Cc1cccnc1)C(=O)c1cccc(Cl)c1[C@]1(C)C(=O)N(Cc2ccc(OC)cc2OC)c2ccc(Cl)cc21,,2.6 µM (active)
CC(C)(O)c1ccc(CNC(=O)c2cccnc2Oc2ccc3nonc3c2)cc1,inactive,
CCN(CC)C(=O)c1cc(S(=O)(=O)Cc2ccccc2)c(N2CCC(c3ccccc3)CC2)cc1N(CC)CCN(C)C,inactive,
O=c1c(-c2ccc(O)cc2)coc2cc(O)cc(O)c12,inactive,49.4 µM (active)
c1ccc2n[nH]nc2c1,inactive,
